Consider 30 molecules from PubChem BioAssay (NCATS).

Inconclusive results are not listed. Calls of active or inactive are those of the source. Unless noted, the call rests on the fitted dose curve. Peptide text beside a SMILES is read from it. * marks the point of attachment. Cbz = O=C(OCc1ccccc1)*

A short description of assay [1]: qHTS for Inhibitors of the Functional Ribonucleoprotein Complex (vRNP) of Lassa (LASV) Arenavirus: LASV Primary Screen - GLuc reporter signal (AID 1347082; calls by dose curve; tested in HEK293 reporter line; further: nearly all actives have a fitted effect of over 60% in size; further: potency means the concentration at half of the fitted maximal effect; on activity change, negative = inhibition: on the % scale 0 is the no-effect control and ±100 the full control effect). In general terms: qHTS replaces the single test concentration by a dilution series.
Assay [2] is described as follows: qHTS for Inhibitors of the Functional Ribonucleoprotein Complex (vRNP) of Lassa (LASV) Arenavirus: Viability assay - alamar blue signal for LASV Primary Screen (AID 1347083; calls by dose curve; tested in HEK293 reporter line; further: nearly all actives have a fitted effect of over 80% in size; further: potency means the concentration at half of the fitted maximal effect).
A short description of assay [3]: qHTS for Inhibitors of the Functional Ribonucleoprotein Complex (vRNP) of Lymphocytic Choriomeningitis Arenaviruses (LCMV): Viability assay - alamar blue signal for LCMV Primary Screen (AID 1347085; calls by dose curve; tested in HEK293 reporter line; further: nearly all actives have a fitted effect of over 80% in size; further: potency means the concentration at half of the fitted maximal effect).
Assay [4] addresses Nucleoprotein (Lymphocytic choriomeningitis virus (strain Armstrong)) (UniProt P09992). Nature of the assay: qHTS for Inhibitors of the Functional Ribonucleoprotein Complex (vRNP) of Lymphocytic Choriomeningitis Arenaviruses (LCMV): LCMV Primary Screen - GLuc reporter signal (AID 1347086). Further: nearly all actives have a fitted effect of over 70% in size. Further: potency means the concentration at half of the fitted maximal effect. On activity change, negative = inhibition: on the % scale 0 is the no-effect control and ±100 the full control effect.
Assay [5] in a line: Cytotoxicity counterscreen for inhibitors of SARS-CoV-2 cell entry (AID 1645845). Further: nearly all actives have a fitted effect of over 50% in size. Further: potency means the concentration at half of the fitted maximal effect. In short, it runs like this:
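After a 15 min room-temperature ATPLite 1step step, luminescence reflected ATP remaining in HEK293-ACE2 cells exposed to compound for 1 h plus 48 h at 37 C, with percent activity set by cell and no-cell controls.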

The nature of assay [6]: Primary qHTS to identify inhibitors of SARS-CoV-2 cell entry (AID 1645846). Further: nearly all actives have a fitted effect of over 45% in size. The following applies: activity change, negative = inhibition: at 57.1 µM (top of the series) unless noted. In outline: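 HEK293-ACE2 (Expi293F, stable hACE2), 1500 cells/well, o/n 37C; cpd 23 nL pin, 1 h; MLV-PP w/ SARS-CoV-2-S (Wuhan-Hu-1, Δ19 C-term); 48 h 37C; Bright-Glo luminescence; normalized vs S-PP and bald PP.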

Nucleoprotein (Lymphocytic choriomeningitis virus (strain Armstrong)), sequence (P09992 whole entry, looked up): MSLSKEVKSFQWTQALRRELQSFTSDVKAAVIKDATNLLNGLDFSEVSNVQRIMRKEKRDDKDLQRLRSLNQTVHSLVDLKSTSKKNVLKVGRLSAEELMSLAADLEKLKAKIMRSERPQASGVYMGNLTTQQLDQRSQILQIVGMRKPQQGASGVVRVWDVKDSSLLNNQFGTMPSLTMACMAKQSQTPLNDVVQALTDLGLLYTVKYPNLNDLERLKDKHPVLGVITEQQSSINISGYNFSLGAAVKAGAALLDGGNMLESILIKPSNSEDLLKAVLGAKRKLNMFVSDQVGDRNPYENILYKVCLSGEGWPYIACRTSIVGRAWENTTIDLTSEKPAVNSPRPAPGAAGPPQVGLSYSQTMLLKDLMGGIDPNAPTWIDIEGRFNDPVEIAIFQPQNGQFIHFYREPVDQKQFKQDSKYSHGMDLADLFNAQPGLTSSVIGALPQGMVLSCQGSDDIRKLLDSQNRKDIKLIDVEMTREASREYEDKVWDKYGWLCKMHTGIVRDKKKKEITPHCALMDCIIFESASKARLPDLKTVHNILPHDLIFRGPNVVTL

In the case of `CC(=O)NC(CS)C(=O)O` (stereo not given), the Potency entry in assay [1], in assay [2], in assay [3], in assay [4] and in assay [5] was “inactive” in each case. Besides, the activity change, negative = inhibition in assay [6] was -1.31%.
As to `OC[C@@H](O)[C@@H](O)[C@H](O)[C@@H](O)CO`, the Potency result in assay [1], in assay [2], in assay [3], in assay [4], in assay [5] and in assay [6] was “inactive” in each case.
As for `CCN1CCN(c2ccc(Nc3cc(N(C)C(=O)Nc4c(Cl)c(OC)cc(OC)c4Cl)ncn3)cc2)CC1`, the Potency result in assay [1], in assay [2], in assay [3], in assay [4], in assay [5] and in assay [6] was “inactive” each time.
Take `CCOC(=O)C1=C(N)Oc2ccc(Br)cc2C1C(C#N)C(=O)OCC` (stereo not given): the Potency entry in assay [1], in assay [2], in assay [3], in assay [4] and in assay [5] was “inactive” each time. Also, the activity change, negative = inhibition in assay [6] was -18.1%.
Regarding `NCc1c[nH]c(=S)n1[C@H]1CCc2c(F)cc(F)cc2C1`, the Potency result in assay [1], in assay [2], in assay [3], in assay [4] and in assay [5] was “inactive” each time. In assay [6], the activity change, negative = inhibition was -19.7%.
Regarding `CC(=O)OC1C(C)OC(Oc2c(-c3ccc(O)cc3)oc3cc(O)cc(O)c3c2=O)C(O)C1OC(C)=O` (stereo not given), the Potency result in assay [1], in assay [2], in assay [3], in assay [4], in assay [5] and in assay [6] was “inactive” each time.
Take `C[C@H](NC(=O)C(=O)Nc1ccccc1C(C)(C)C)C(=O)N[C@@H](CC(=O)O)C(=O)COc1c(F)c(F)cc(F)c1F`: the Potency result in assay [1], in assay [2], in assay [3], in assay [4] and in assay [5] was “inactive” each time. The activity change, negative = inhibition in assay [6] is -42.2%.
Take `Oc1cc2c(cc1O)C1c3ccc(O)c(O)c3OCC1(O)C2` (stereo not given): the Potency entry in assay [1], in assay [2], in assay [3], in assay [4] and in assay [5] was “inactive” throughout. In addition, in assay [6], the activity change, negative = inhibition is -5.64%.
On to `O=[N+]([O-])c1cn2c(n1)OC[C@@H](OCc1ccc(OC(F)(F)F)cc1)C2`, for which the Potency entry in assay [1], in assay [2], in assay [3], in assay [4] and in assay [5] was “inactive” each time. The activity change, negative = inhibition in assay [6] was -9.12%.
`CC(C)[C@H](O)C(=O)N[C@@H](C)C(=O)N[C@@H]1C(=O)N(C)CCc2ccccc21`: the Potency entry in assay [1], in assay [2], in assay [3], in assay [4] and in assay [5] was “inactive” each time. Further, the activity change, negative = inhibition in assay [6] worked out at 4.11%.
In the case of `O=C(c1ccc(C(=O)N2CCC(N3CCCC3)CC2)c(Nc2ccccc2)c1)N1CCC(N2CCCC2)CC1`, the Potency result in assay [1], in assay [2], in assay [3], in assay [4] and in assay [5] was “inactive” each time. Further, the activity change, negative = inhibition in assay [6] was -24.6%.
For `O=C(Nc1ccccc1Br)N[C@@H]1CCN(c2ccc(C(F)(F)F)cn2)C1`, the Potency result in assay [1], in assay [2], in assay [3], in assay [4] and in assay [5] was “inactive” each time. Also, the activity change, negative = inhibition in assay [6] was -27.3%.
For `CC(C)C[C@@H](C=O)NC(=O)[C@H](CC(C)C)NC(=O)[C@H](CC(C)C)NC(=O)OCc1ccccc1` (Cbz-Leu-Leu-Leu-aldehyde), the Potency is 1.93 µM (active) in assay [1]; 4.32 µM (active) in assay [2]; 5.44 µM (active) in assay [3]; 3.43 µM (active) in assay [4]; 1.12 µM (active) in assay [5]. Also, the activity change, negative = inhibition in assay [6] is -96.8%.
As to `CCc1c(O)cc(O)c(C(=O)c2ccc(OCCN3CCOCC3)c(OC)c2)c1CC(=O)N(CCOC)CCOC`, the Potency in assay [1] is 12.2 µM (active); in assay [2] it was 6.11 µM (active); in assay [3], 5.44 µM (active); in assay [4], 3.43 µM (active). Moreover, in assay [5], the Potency entry is “inactive”. In assay [6], the activity change, negative = inhibition is -26.7%.
On to `O=c1oc2cc(O)ccc2s1`, for which the Potency result in assay [1], in assay [2], in assay [3], in assay [4] and in assay [5] was “inactive” throughout. Further, in assay [6], the activity change, negative = inhibition is -12.6%.
Take `CN(C)c1ccc(-c2nc3ncc(Cl)c(N4CCN(CC(=O)Nc5nccs5)CC4)c3[nH]2)cc1`: the Potency result in assay [1], in assay [2], in assay [3], in assay [4] and in assay [5] was “inactive” in each case. The activity change, negative = inhibition in assay [6] is -16% [at 27.1 µM].
For `C[C@H](NC(=O)Cc1cc(F)cc(F)c1)C(=O)N[C@H](C(=O)OC(C)(C)C)c1ccccc1`, the Potency result in assay [1], in assay [2], in assay [3], in assay [4] and in assay [5] was “inactive” throughout. The activity change, negative = inhibition in assay [6] was -33%.
With `COC(=O)[C@H](c1ccccc1Cl)N1CCc2sccc2C1`, the Potency result in assay [1], in assay [2], in assay [3], in assay [4] and in assay [5] was “inactive” in each case. Moreover, the activity change, negative = inhibition in assay [6] was -28.2%.
Regarding `N#CC1(c2ccc(NC(=O)c3cccnc3NCc3ccncc3)cc2)CCCC1`, the Potency result in assay [1], in assay [2], in assay [3], in assay [4], in assay [5] and in assay [6] was “inactive” in each case.
Turning to `CC(C)Nc1cc(C(F)(F)F)cc2nc(NC(=O)c3cccnc3)nn12`, the Potency result in assay [1], in assay [2], in assay [3], in assay [4] and in assay [5] was “inactive” in each case. Further, in assay [6], the activity change, negative = inhibition is -4.48%.
On to `CC(NCCc1ccc(O)cc1)C(O)c1ccc(O)cc1` (stereo not given), for which the Potency result in assay [1], in assay [2], in assay [3], in assay [4] and in assay [5] was “inactive” each time. Further, in assay [6], the activity change, negative = inhibition is -5.33%.
As to `CC(C)(O)CCc1ccc(OCc2cc(-c3cccc(OC(F)F)c3)c3ncccc3c2)cc1`, the Potency entry in assay [1], in assay [2], in assay [3], in assay [4] and in assay [5] was “inactive” throughout. Moreover, the activity change, negative = inhibition in assay [6] is -16.6%.
Regarding `CNC(=O)c1ccc2cc(C3(O)CCn4cncc43)ccc2c1` (stereo not given), the Potency entry in assay [1], in assay [2], in assay [3], in assay [4] and in assay [5] was “inactive” in each case. For the same molecule, the activity change, negative = inhibition in assay [6] is -19.9%.
As for `C#CCN(C)CC1=Cc2ccccc2Oc2ccccc21`, the Potency result in assay [1], in assay [2], in assay [3], in assay [4] and in assay [5] was “inactive” in each case. Besides, the activity change, negative = inhibition in assay [6] stood at 1.65%.
Turning to `O=C(CO)N1CCC(c2[nH]nc(-c3ccc(Cl)cc3)c2-c2ccncn2)CC1`, the Potency entry in assay [1], in assay [2], in assay [3], in assay [4] and in assay [5] was “inactive” each time. In addition, in assay [6], the activity change, negative = inhibition is -14.2%.
In the case of `COc1c(N2C[C@@H]3CCCN[C@H]3C2)c(F)cc2c(=O)c(C(=O)O)cn(C3CC3)c12`, the Potency result in assay [1], in assay [2], in assay [3], in assay [4] and in assay [5] was “inactive” each time. Besides, the activity change, negative = inhibition in assay [6] worked out at 2.05%.
`CCOC(=O)C1=C(O)C(=O)N(Cc2ccccc2)C1`: the Potency result in assay [1], in assay [2], in assay [3], in assay [4], in assay [5] and in assay [6] was “inactive” throughout.
Consider `Cc1coc2c1C(=O)C(=O)c1c-2ccc2c1CCCC2(C)C`, for which the Potency result in assay [1], in assay [2], in assay [3], in assay [4] and in assay [5] was “inactive” each time. In assay [6], the activity change, negative = inhibition was -20%.
Turning to `O=C(O)CCCCC(CCSCc1ccccc1)SCc1ccccc1` (stereo not given), the Potency result in assay [1], in assay [2], in assay [3], in assay [4] and in assay [5] was “inactive” throughout. Besides, the activity change, negative = inhibition in assay [6] was -0.966%.
With `CC(Oc1ccc(O)cc1)(P(=O)(O)O)P(=O)(O)O`, the Potency result in assay [1], in assay [2], in assay [3], in assay [4] and in assay [5] was “inactive” each time. Besides, the activity change, negative = inhibition in assay [6] was -6.64%.
